How the values were obtained:
Conditions in all cases: concentration: 1 μM, replicates: in singlicate; n = 1
[1] = test system: T1, TAK1
T1 construct: gene MAP3K7

[2] = test system: TAOK1
[3] = test system: TAOK2
[4] = test system: TAOK3
[5] = test system: TBK1
[6] = test system: TEC
[7] = test system: TESK1
[8] = test system: TGFBR1
[9] = test system: TGFBR2
[10] = test system: TIE1
[11] = test system: T2, TIE2
T2 construct: gene TEK

[12] = test system: TLK1
[13] = test system: TLK2
[14] = test system: TNIK
[15] = test system: TNK1
[16] = test system: TNK2
[17] = test system: TNNI3K
[18] = test system: T3, TRKA
T3 construct: gene NTRK1

[19] = test system: TRKB
[20] = test system: T4, TRKC
T4 construct: gene NTRK3
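Also: KINOMEscan kinase panel screen.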

Row | SMILES | %Inh [1] | %Inh [2] | %Inh [3] | %Inh [4] | %Inh [5] | %Inh [6] | %Inh [7] | %Inh [8] | %Inh [9] | %Inh [10] | %Inh [11] | %Inh [12] | %Inh [13] | %Inh [14] | %Inh [15] | %Inh [16] | %Inh [17] | %Inh [18] | %Inh [19] | %Inh [20]
1 | Nc1ncnc2c1ncn2-c1cccc(F)c1 [SKF-97560] | 0% | 19% | 0% | 0% | 23% | 3% | 15% | 12% | 0% | 0% | 0% | 0% | 0% | 4% | 23% | 15% | 100% | 60% | 41% | 41%
2 | Cc1nnc(-c2ccc3ncn(-c4ccc(S(C)=O)cc4)c3c2)o1 (centres unmarked) | 3% | 100% | 0% | 96.2% | 19% | 1% | 8% | 0% | 38% | 0% | 11% | 23% | 0% | 11% | 4% | 0% | 7% | 0% | 0% | 0%
3 | Cc1ccccc1COc1cc(-n2cnc3cc(Cl)ccc32)sc1C(N)=O [GW813349] | 0% | 0% | 3% | 0% | 22% | 0% | 7% | 28% | 0% | 11% | 0% | 0% | 0% | 30% | 12% | 0% | 0% | 0% | 0% | 5%
4 | CCC(=O)c1c(-c2ccccc2)c2cc(Cl)ccc2c(=O)n1Cc1cc(S(C)(=O)=O)n(CC(N)=O)n1 | 0% | 0% | 15% | 0% | 12% | 0% | 0% | 0% | 0% | 0% | 24% | 2% | 0% | 4% | 0% | 0% | 0% | 0% | 0% | 0%
5 | FC(F)(F)c1ccc(-c2ncn(CCCN3CCOCC3)c2-c2ccncc2)cc1 [SB-217780] | 24% | 0% | 0% | 0% | 3% | 3% | 12% | 2% | 0% | 15% | 6% | 0% | 0% | 0% | 1% | 0% | 0% | 14% | 0% | 0%
6 | O=c1cc(N2CCOCC2)nc2n(Cc3ccc(F)c(Cl)c3)ccn12 [GSK2297099] | 2% | 0% | 0% | 0% | 17% | 12% | 12% | 35% | 0% | 0% | 0% | 11% | 22% | 0% | 0% | 10% | 0% | 0% | 0% | 0%
7 | COc1cc2ncn(-c3cc(OCc4ccncc4Br)c(C(N)=O)s3)c2cc1OC [GW854278] | 0% | 4% | 0% | 0% | 24% | 2% | 26% | 17% | 0% | 31% | 6% | 18% | 0% | 39% | 33% | 0% | 18% | 0% | 0% | 7%
8 | COc1cc(OC)cc(-c2cc3cnc(N)nc3nc2NC(=O)NC(C)(C)C)c1 | 42% | 0% | 0% | 0% | 0% | 0% | 13% | 0% | 7% | 33% | 18% | 0% | 0% | 0% | 14% | 100% | 0% | 0% | 0% | 0%
9 | Nc1nccc2scc(-c3ccc4c(c3)CCN4C(=O)Cc3ccccc3)c12 [GSK2576924] | 1% | 2% | 17% | 10% | 2% | 16% | 0% | 7% | 0% | 55% | 13% | 22% | 3% | 0% | 0% | 0% | 0% | 49% | 0% | 0%
10 | Cn1c(=O)c(F)c(Nc2ccc(I)cc2F)c2c(=O)n(OC[C@H](O)CO)cnc21 | 0% | 0% | 27% | 0% | 52% | 30% | 31% | 20% | 13% | 0% | 9% | 0% | 0% | 0% | 29% | 0% | 4% | 0% | 0% | 0%

From publication PMC5540273 (PLoS ONE, 2017)
